CD11b adhes inh – inhibitors of human CD11b/CD18 binding to fibrinogen. K562 CD11b/CD18 adhesion to fibrinogen, ATPlite luminescence; Mn2+ added to activate the integrin. inhibition, % at 10 µM. 93,000 compounds, 0.54% hits. AID 1497;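 active = primary inhibition of 50% or more at 10 µM, then 40% or more on retest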
CYP2C9 inhib – inhibitors of human CYP2C9; CYP2C9 Supersomes, luciferin-H conversion, luminescence; P11712; inhibition, % at 5 µM; 96,000 compounds, 20% hits;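 active = blocking of liver enzyme CYP2C9 beyond about 50% at 5 µM, limit read from the data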
CYP2C19 activ – increases human CYP2C19 enzyme activity; 96,000 tested, under 10 active; activation factor at 5 µM; recombinant CYP2C19, luciferin-H EGE luminescence; stronger effect = higher value; 0 = fully inhibited enzyme, 1 = untreated enzyme;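 active = activation factor of at least 2 at 5 µM in the primary screen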
Target sequence (P33261 whole entry, looked up): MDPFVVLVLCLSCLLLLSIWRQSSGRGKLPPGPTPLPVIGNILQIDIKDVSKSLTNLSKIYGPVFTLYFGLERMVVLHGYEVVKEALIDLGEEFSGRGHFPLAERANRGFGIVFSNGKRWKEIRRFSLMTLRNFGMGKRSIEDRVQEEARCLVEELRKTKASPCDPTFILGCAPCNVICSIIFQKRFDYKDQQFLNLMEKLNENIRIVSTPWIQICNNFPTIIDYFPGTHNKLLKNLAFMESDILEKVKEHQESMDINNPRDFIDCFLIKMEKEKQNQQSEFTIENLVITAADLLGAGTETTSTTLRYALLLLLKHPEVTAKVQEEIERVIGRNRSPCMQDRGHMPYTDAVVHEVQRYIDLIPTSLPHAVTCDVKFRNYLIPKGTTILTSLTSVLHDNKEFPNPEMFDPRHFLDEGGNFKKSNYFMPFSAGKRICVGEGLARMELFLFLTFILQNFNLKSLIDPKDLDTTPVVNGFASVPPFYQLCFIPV
CYP2C9 activ – CYP2C9 (human) activation; recombinant CYP2C9, luciferin-H conversion, luminescence; stronger effect = higher value; factor 1 = untreated enzyme, 0 = blocked; activation factor at 5 µM; 96,000 compounds, 1.4% hits; AID 1024;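 active = activation factor of 2 or more for CYP2C9 at a 5 µM dose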
CYP2C19 inhib – human CYP2C19 inhibition; CYP2C19 Supersomes, luciferin-H EGE luminescence, 30 min; 96,000 compounds, 21% hits; inhibition, % at 5 µM;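 active = CYP2C19 inhibition above a set limit at 5 µM in the primary screen, cut at about 50% in these data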
Mac1 fbg enh – enhancers of human CD11b/CD18 binding to fibrinogen; P05107+P11215; K562 CD11b/CD18 adhesion to fibrinogen, ATPlite luminescence; activation, % at 10 µM; 93,000 compounds, 0.07% hits; AID 1499;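 active = 10 µM primary screen giving 50% or more activity, confirmed by 40% or more on retest at that dose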
Each line names hits and unclear results; the compound was inactive in the other large screens. This is a sample that favours compounds with a hit; in the whole collection about 28% have one here.

CCOC(=O)C1CCN(C(=O)COc2ccc(Br)cc2)CC1	CYP2C9 inhib 65, CYP2C19 inhib 82
Cc1ccc(SC(c2ccccc2)C(Cn2cncn2)C(=O)c2ccccc2)cc1 (centres undefined)	CYP2C9 inhib 100, CYP2C19 inhib 99
Cc1cc(C)n(-c2nc3ccccc3nc2N2CCCC2)n1	none
O=C(Oc1cccc2cccnc12)c1ccc(Br)o1	none
CC(C)OC(=O)C1C2C=CC3(CN(Cc4cccs4)C(=O)C13)O2 (centres undefined)	none
Cc1ccc(Cl)cc1N1CCN(C(CC(C)C)c2nnnn2CC2CCCO2)CC1 (centres undefined)	none
Cn1nc(CC(=O)Nc2ccc3c(c2)OCCO3)c2ccccc2c1=O	CD11b adhes inh 96
CCC(=O)Nc1ccc2c(c1)nc(CN1CCN(C(C)=O)CC1)n2C	none
O=C(Nc1ccc2c(c1)OCO2)C(c1ccccc1)N1CCC2(CC1)OCCO2 (centres undefined)	CYP2C9 inhib 78.9, CYP2C19 inhib 90.3
N#CC1=C(N)OC2=C(C(=O)CCC2)C1CCc1ccccc1 (centres undefined)	CYP2C9 inhib 92, CYP2C19 inhib 94
COC(=O)c1ccc(CSc2nc3ccc(S(=O)(=O)N4CCOCC4)cc3[nH]2)cc1	none (no result: CYP2C9 inhib, CYP2C19 activ, CYP2C9 activ, CYP2C19 inhib)
CCCCCOc1ccc(C(=O)NCC(=O)NCC(=O)OCC)cc1	none
Cn1c(=O)c2sccc2n2c(CCCC(=O)NCc3ccc4c(c3)OCO4)nnc12	CYP2C19 inhib 77 (no result: CD11b adhes inh, Mac1 fbg enh)
CCOC(=O)C1CC=C(Cl)CC1C(=O)Nc1nccs1 (centres undefined)	none
COc1ccc(S(=O)(=O)N2CCN(c3nc4ccccc4nc3-n3nc(C)cc3C)CC2)cc1	CYP2C9 inhib 58.9
N#Cc1nc(-c2ccco2)oc1NCc1cccnc1	none
NC(=O)c1ccc(NC(=O)CSC2=Nc3ccccc3C3CC=NN23)cc1 (centres undefined)	none
CC(=O)N=c1sc2nc3ccccc3nc2n1N(C(C)=O)C(C)=O	none
Cc1cc(C)cc(NC(=O)CSc2nc3c(c(=O)[nH]2)CN(Cc2ccc(F)cc2)CC3)c1	none (no result: CYP2C9 inhib, CYP2C19 activ, CYP2C9 activ, CYP2C19 inhib)
O=S(=O)(NCc1cccnc1)c1ccc(Cl)c(Cl)c1Cl	CYP2C19 inhib 88
CCN1C(=O)NC(c2cccnc2)C(C(=O)OC)=C1C (centres undefined)	none
COc1ccc2c(COC(=O)CNC(=O)C34CC5CC(CC(C5)C3)C4)cc(=O)oc2c1	none (no result: CYP2C9 inhib, CYP2C19 activ, CYP2C9 activ, CYP2C19 inhib)
COc1cc(OC)cc(-c2nnc(SCc3c(F)cccc3Cl)o2)c1	CYP2C9 inhib 63.3
CN1CCN(/C(=N\S(=O)(=O)c2ccc(F)cc2)c2ccccc2)CC1	none
N#CCC(=N)N1CCN(c2ccccc2Cl)CC1	none
O=C(c1ccco1)n1nc(-c2ccc(Cl)cc2)nc1NCc1ccco1	none
O=[N+]([O-])c1ccc(N2CCN(S(=O)(=O)c3ccc4ccccc4c3)CC2)cc1NCC1CCCO1 (centres undefined)	none (no result: CYP2C9 inhib, CYP2C19 activ, CYP2C9 activ, CYP2C19 inhib)
Cc1cc(C)c2c(=O)n(CC(=O)NCCCN3CCN(c4ccccc4F)CC3)sc2n1	CYP2C9 inhib 65.2
Cc1c(C(=O)Nc2ccc(OCc3ccccc3)cc2)cccc1[N+](=O)[O-]	none
COCCNC(=O)CN(C(=O)Cn1nnc2ccccc21)c1ccc(F)c(Cl)c1	CYP2C19 inhib 56.2
COc1ccccc1NC(=O)Cc1nn(C)c(=O)c2ccccc12	CD11b adhes inh 64
O=C(Nc1nc(-c2ccccc2)cs1)c1cccc([N+](=O)[O-])c1	none
CCOC(=O)c1sc(NS(=O)(=O)c2ccccc2)nc1C	CYP2C9 inhib 81 (no result: CD11b adhes inh, Mac1 fbg enh)
CCCn1c(SCC(=O)c2cc(C)c(C)cc2C)n[nH]c1=O	CYP2C9 inhib 74
COc1cc(C(=O)n2nc(C)cc2C)cc(OC)c1OC	none
COC(=O)C(/C=N/OCc1ccc([N+](=O)[O-])cc1)NC(=O)c1cccc(Cl)c1 (centres undefined)	CYP2C9 inhib 61, CYP2C19 inhib 79
Cc1ccccc1-n1c(C)cc(/C=N/NC(=O)c2ccncc2)c1C	CYP2C9 inhib 51
Cc1cc(OC(=O)c2cc(Cl)nc3ccccc23)ccc1Cl	none
O=C(COc1ccc(Cl)cc1Cl)Nc1ccccn1	CD11b adhes inh 99, CYP2C9 inhib 78, CYP2C19 inhib 70
O=C(Nc1ccccc1F)C1CCCN(S(=O)(=O)c2cccc3cccnc23)C1 (centres undefined)	CYP2C19 inhib 75.6
COc1ccc2nc3sc(C(=O)NCc4cccs4)c(N)c3cc2c1	CYP2C9 inhib 56.5, CYP2C19 inhib 77.3
CCOc1ccccc1N1CCN(S(=O)(=O)c2ccc3c4c(cccc24)C(=O)N3)CC1	CYP2C9 inhib 73, CYP2C19 inhib 91
O=Cc1cn(-c2ccccc2)nc1-c1cc2ccccc2oc1=O	none
CC(C)(C)c1ccc(OCc2nc(-c3ccccn3)no2)c(Br)c1	none
O=C(CCn1cnc2ccccc2c1=O)Nc1ccc2c(c1)OCCO2	CYP2C9 inhib 53, CYP2C19 inhib 53
CS(=O)(=O)c1ccc(Cl)c(NC(=O)c2ccc3ccccc3c2)c1	none (no result: CYP2C9 inhib, CYP2C19 activ, CYP2C9 activ, CYP2C19 inhib)
O=C(NC1CCCCCCC1)c1ccc2c(c1)N(Cc1ccc(F)cc1)C(=O)CS2=O (centres undefined)	none
Nc1nc2c3ccccc3nc(C3CC3)n2n1	none
CCCCCn1c(=NC(C)=O)c(C#N)cc2c(=O)n3ccccc3nc21	none
CCOC(=O)CSc1nc2c(c(-c3ccc(C)o3)c1C#N)CCCC2	CYP2C19 inhib 69.7
Cc1ccc(CNC(=O)c2cc3c(-c4ccc(Cl)cc4)nn(C)c3s2)o1	CYP2C9 inhib 63.1
CCN(CC)c1cnn(C/C(=N\OC)c2ccc(Cl)cc2)c(=O)c1Br	CYP2C9 inhib 94, CYP2C19 inhib 97
Cc1ccc(C2(C)NC(=O)N(CCOc3ccccc3)C2=O)cc1 (centres undefined)	CYP2C19 inhib 77
Cc1nc2ncnn2c(Nc2ccc3c(c2)OCO3)c1Cc1ccccc1	CYP2C19 inhib 72
CCN1C(=O)S/C(=C/c2ccc(Sc3nc4ccccc4[nH]3)o2)C1=O	none (no result: CYP2C9 inhib, CYP2C19 activ, CYP2C9 activ, CYP2C19 inhib)
C=CCn1c(SCC(=O)Nc2ccc3c(c2)OCO3)nnc1-c1cc(Br)ccc1O	CYP2C9 inhib 82.3
COc1ccccc1S(=O)(=O)Cc1ccc(C(=O)N2CCN(c3ccc(C)cc3)C(C)C2)o1 (centres undefined)	CYP2C9 inhib 91.2, CYP2C19 inhib 55.1
CC1=C(C(=O)NC2CCC(C)CC2)C2(CCC(C)CC2)OC1=O (centres undefined)	none
O=C(C1Cc2ccccc2CN1S(=O)(=O)c1ccc(F)cc1)N1CCCCCC1 (centres undefined)	none (no result: CD11b adhes inh, Mac1 fbg enh)
Cc1ccc(CCC(=O)Nc2ccc(S(N)(=O)=O)cc2)o1	none (no result: CD11b adhes inh)
Cc1cc(NC(=O)CSc2nnc(-c3ccc(Br)o3)n2Cc2ccccc2)no1	CYP2C9 inhib 66, CYP2C19 inhib 58
